Test in all cases: PBM; 200 nM protein, PBS
Common to all, as to conditions: dsDNA, one strand shown

Assay [1] concerns the target HOXA4 (Homo sapiens, UniProt Q00056 201-287, W262R).
In assay [2] the target is T1, SIX6 (Homo sapiens, UniProt O95475 114-200, T165P).
T1 sequence: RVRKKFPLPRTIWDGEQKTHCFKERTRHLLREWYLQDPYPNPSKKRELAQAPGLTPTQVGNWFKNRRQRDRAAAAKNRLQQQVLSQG

Assay [3] deals with HOXA4 (Homo sapiens, UniProt Q00056 201-287, R217L).
Assay [4] addresses T2, SIX6 (Homo sapiens, UniProt O95475 114-200, T139Q).
T2 sequence: T1 sequence with T26Q, P52T

Assay [5] addresses HOXA4 (Homo sapiens, UniProt Q00056 201-287).
Assay [6] addresses HOXA4 (Homo sapiens, UniProt Q00056 201-287, W262F).
In assay [7] the target is T3, SIX6 (Homo sapiens, UniProt O95475 114-200, L167I).
T3 sequence: T1 sequence with P52T, L54I

Assay [8] has as its target T4, SIX6 (Homo sapiens, UniProt O95475 114-200).
T4 sequence: T1 sequence with P52T

Assay [9] concerns the target HOXC10 (Homo sapiens, UniProt Q9NYD6 254-340).
Assay [10] concerns the target PRRX1 (Homo sapiens, UniProt P54821 80-166, F113S).
Assay [11] deals with HOXC10 (Homo sapiens, UniProt Q9NYD6 254-340, K271E).
Assay [12] has as its target PRRX1 (Homo sapiens, UniProt P54821 80-166).
For assay [13], the target named is HOXC9 (Homo sapiens, UniProt P31274 178-260, K195R).
The target of assay [14] is HOXC9 (Homo sapiens, UniProt P31274 178-260).
The target in assay [15] is HOXC9 (Homo sapiens, UniProt P31274 178-260, R193K).
Assay [16] deals with HOXC9 (Homo sapiens, UniProt P31274 178-260, R222W).
For assay [17], the target named is ALX3 (Homo sapiens, UniProt O95076 139-225, N203Q).
Assay [18] addresses ALX3 (Homo sapiens, UniProt O95076 139-225).
Assay [19] deals with ALX3 (Homo sapiens, UniProt O95076 139-225, L168Q).
The target of assay [20] is ALX3 (Homo sapiens, UniProt O95076 139-225, L168V).
In assay [21] the target is ALX3 (Homo sapiens, UniProt O95076 139-225, N203S).
Assay [22] has as its target MSX2 (Homo sapiens, UniProt P35548 130-214, R199I).
Assay [23] has as its target MSX2 (Homo sapiens, UniProt P35548 130-214).
The target in assay [24] is VAX1 (Homo sapiens, UniProt Q5SQQ9 86-172).
Assay [25] has as its target MSX2 (Homo sapiens, UniProt P35548 130-214, F161Y).
The target of assay [26] is VAX1 (Homo sapiens, UniProt Q5SQQ9 86-172, T142I).
For assay [27], the target named is VAX1 (Homo sapiens, UniProt Q5SQQ9 86-172, K157R).

Changes are numbered by the printed parent chain.

Sequence of HOXA4 (Homo sapiens, UniProt Q00056 201-287, R217L) (Q00056 201-287 R217L): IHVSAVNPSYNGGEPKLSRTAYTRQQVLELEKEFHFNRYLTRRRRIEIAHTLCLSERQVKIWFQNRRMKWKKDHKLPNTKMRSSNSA
Sequence of HOXC10 (Homo sapiens, UniProt Q9NYD6 254-340) (Q9NYD6 254-340): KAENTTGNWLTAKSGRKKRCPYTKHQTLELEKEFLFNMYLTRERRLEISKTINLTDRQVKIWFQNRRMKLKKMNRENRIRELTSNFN
Sequence of HOXC10 (Homo sapiens, UniProt Q9NYD6 254-340, K271E) (Q9NYD6 254-340 K271E): as the sequence (Q9NYD6 254-340) above, with K18E counted along it
Sequence of HOXA4 (Homo sapiens, UniProt Q00056 201-287, W262R) (Q00056 201-287 W262R): as the sequence (Q00056 201-287 R217L) above, with L17R, W62R counted along it
Sequence of HOXA4 (Homo sapiens, UniProt Q00056 201-287) (Q00056 201-287): as the sequence (Q00056 201-287 R217L) above, with L17R counted along it
Sequence of HOXA4 (Homo sapiens, UniProt Q00056 201-287, W262F) (Q00056 201-287 W262F): as the sequence (Q00056 201-287 R217L) above, with L17R, W62F counted along it
Sequence of ALX3 (Homo sapiens, UniProt O95076 139-225, N203Q) (O95076 139-225 N203Q): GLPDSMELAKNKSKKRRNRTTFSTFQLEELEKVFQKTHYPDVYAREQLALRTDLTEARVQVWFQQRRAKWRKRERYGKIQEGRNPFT
Sequence of MSX2 (Homo sapiens, UniProt P35548 130-214) (P35548 130-214): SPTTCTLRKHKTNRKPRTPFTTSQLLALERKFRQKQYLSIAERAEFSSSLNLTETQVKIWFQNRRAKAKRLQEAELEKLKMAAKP
Sequence of VAX1 (Homo sapiens, UniProt Q5SQQ9 86-172, T142I) (Q5SQQ9 86-172 T142I): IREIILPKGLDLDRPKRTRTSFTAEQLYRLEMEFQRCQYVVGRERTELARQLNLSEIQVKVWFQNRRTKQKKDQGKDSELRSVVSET
Sequence of PRRX1 (Homo sapiens, UniProt P54821 80-166) (P54821 80-166): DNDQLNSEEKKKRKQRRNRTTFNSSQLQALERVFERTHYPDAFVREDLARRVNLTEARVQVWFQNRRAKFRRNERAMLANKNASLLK
Sequence of HOXC9 (Homo sapiens, UniProt P31274 178-260) (P31274 178-260): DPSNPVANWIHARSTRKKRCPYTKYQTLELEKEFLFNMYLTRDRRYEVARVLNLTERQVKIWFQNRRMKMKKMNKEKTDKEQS
Sequence of MSX2 (Homo sapiens, UniProt P35548 130-214, R199I) (P35548 130-214 R199I): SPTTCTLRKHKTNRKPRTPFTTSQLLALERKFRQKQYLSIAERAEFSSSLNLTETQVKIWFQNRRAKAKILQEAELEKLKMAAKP
Sequence of VAX1 (Homo sapiens, UniProt Q5SQQ9 86-172, K157R) (Q5SQQ9 86-172 K157R): as the sequence (Q5SQQ9 86-172 T142I) above, with I57T, K72R counted along it
Sequence of HOXC9 (Homo sapiens, UniProt P31274 178-260, K195R) (P31274 178-260 K195R): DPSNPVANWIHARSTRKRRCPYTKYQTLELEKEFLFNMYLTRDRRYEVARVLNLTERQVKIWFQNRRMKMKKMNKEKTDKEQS
Sequence of VAX1 (Homo sapiens, UniProt Q5SQQ9 86-172) (Q5SQQ9 86-172): as the sequence (Q5SQQ9 86-172 T142I) above, with I57T counted along it
Sequence of ALX3 (Homo sapiens, UniProt O95076 139-225, L168Q) (O95076 139-225 L168Q): as the sequence (O95076 139-225 N203Q) above, with L30Q, Q65N counted along it
Sequence of ALX3 (Homo sapiens, UniProt O95076 139-225, L168V) (O95076 139-225 L168V): as the sequence (O95076 139-225 N203Q) above, with L30V, Q65N counted along it
Sequence of HOXC9 (Homo sapiens, UniProt P31274 178-260, R193K) (P31274 178-260 R193K): as the sequence (P31274 178-260) above, with R16K counted along it
Sequence of MSX2 (Homo sapiens, UniProt P35548 130-214, F161Y) (P35548 130-214 F161Y): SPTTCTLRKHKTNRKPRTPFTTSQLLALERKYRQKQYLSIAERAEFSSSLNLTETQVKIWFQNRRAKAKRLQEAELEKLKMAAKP
Sequence of PRRX1 (Homo sapiens, UniProt P54821 80-166, F113S) (P54821 80-166 F113S): as the sequence (P54821 80-166) above, with F34S counted along it
Sequence of ALX3 (Homo sapiens, UniProt O95076 139-225, N203S) (O95076 139-225 N203S): as the sequence (O95076 139-225 N203Q) above, with Q65S counted along it
Sequence of HOXC9 (Homo sapiens, UniProt P31274 178-260, R222W) (P31274 178-260 R222W): as the sequence (P31274 178-260) above, with R45W counted along it
Sequence of ALX3 (Homo sapiens, UniProt O95076 139-225) (O95076 139-225): as the sequence (O95076 139-225 N203Q) above, with Q65N counted along it

In the case of GATCCCCC, the binding signal in assay [1] is 9.9 upbm affinity estimate (log intensity, higher = more binding, comparable within an allelic series); in assay [2] it was 9.3 upbm affinity estimate (log intensity, higher = more binding, comparable within an allelic series); in assay [3], 9.87 upbm affinity estimate (log intensity, higher = more binding, comparable within an allelic series); in assay [4] it was 11.1 upbm affinity estimate (log intensity, higher = more binding, comparable within an allelic series); in [5] it was 9.93 upbm affinity estimate (log intensity, higher = more binding, comparable within an allelic series); in [6], 9.82 upbm affinity estimate (log intensity, higher = more binding, comparable within an allelic series).

Take ATACTAAC: the binding signal in assay [7] is 10.1 upbm affinity estimate (log intensity, higher = more binding, comparable within an allelic series); in [8], 10.1 upbm affinity estimate (log intensity, higher = more binding, comparable within an allelic series).

On to AGGGATCA, for which the binding signal was 11.1 upbm affinity estimate (log intensity, higher = more binding, comparable within an allelic series) in assay [7] and 11.1 upbm affinity estimate (log intensity, higher = more binding, comparable within an allelic series) in assay [4].

Take GAGGTTGC: the binding signal in assay [1] is 9.8 upbm affinity estimate (log intensity, higher = more binding, comparable within an allelic series); in [9] it was 9.94 upbm affinity estimate (log intensity, higher = more binding, comparable within an allelic series); in assay [10], 9.19 upbm affinity estimate (log intensity, higher = more binding, comparable within an allelic series); in assay [3], 9.7 upbm affinity estimate (log intensity, higher = more binding, comparable within an allelic series); in assay [5], 9.69 upbm affinity estimate (log intensity, higher = more binding, comparable within an allelic series); in assay [11] it was 9.96 upbm affinity estimate (log intensity, higher = more binding, comparable within an allelic series). The binding signal is 9.89 upbm affinity estimate (log intensity, higher = more binding, comparable within an allelic series) in [6] and 8.94 upbm affinity estimate (log intensity, higher = more binding, comparable within an allelic series) in [12].

On to AGCCCGAG, for which the binding signal in assay [1] is 9.9 upbm affinity estimate (log intensity, higher = more binding, comparable within an allelic series); in assay [13] it was 9.64 upbm affinity estimate (log intensity, higher = more binding, comparable within an allelic series); in assay [3], 9.88 upbm affinity estimate (log intensity, higher = more binding, comparable within an allelic series); in assay [14] it was 9.62 upbm affinity estimate (log intensity, higher = more binding, comparable within an allelic series); in [15], 9.59 upbm affinity estimate (log intensity, higher = more binding, comparable within an allelic series); in assay [5], 9.65 upbm affinity estimate (log intensity, higher = more binding, comparable within an allelic series). For the same sequence, the binding signal in assay [16] is 9.78 upbm affinity estimate (log intensity, higher = more binding, comparable within an allelic series); in assay [6] it was 9.85 upbm affinity estimate (log intensity, higher = more binding, comparable within an allelic series).

On to CCGGCAGG, for which the binding signal in assay [1] was 9.95 upbm affinity estimate (log intensity, higher = more binding, comparable within an allelic series); in assay [9] it was 10.2 upbm affinity estimate (log intensity, higher = more binding, comparable within an allelic series); in assay [3] it was 9.86 upbm affinity estimate (log intensity, higher = more binding, comparable within an allelic series); in assay [17] it was 7.82 upbm affinity estimate (log intensity, higher = more binding, comparable within an allelic series); in assay [5], 10 upbm affinity estimate (log intensity, higher = more binding, comparable within an allelic series); in assay [11], 9.98 upbm affinity estimate (log intensity, higher = more binding, comparable within an allelic series). Also, the binding signal was 7.72 upbm affinity estimate (log intensity, higher = more binding, comparable within an allelic series) in assay [18]; 7.79 upbm affinity estimate (log intensity, higher = more binding, comparable within an allelic series) in [19]; 7.78 upbm affinity estimate (log intensity, higher = more binding, comparable within an allelic series) in assay [20]; 9.96 upbm affinity estimate (log intensity, higher = more binding, comparable within an allelic series) in [6]; 7.86 upbm affinity estimate (log intensity, higher = more binding, comparable within an allelic series) in assay [21].

Take CGCGCGCG: the binding signal in [1] is 9.91 upbm affinity estimate (log intensity, higher = more binding, comparable within an allelic series); in [9], 10.1 upbm affinity estimate (log intensity, higher = more binding, comparable within an allelic series); in [3] it was 9.88 upbm affinity estimate (log intensity, higher = more binding, comparable within an allelic series); in [22], 9.61 upbm affinity estimate (log intensity, higher = more binding, comparable within an allelic series); in assay [5], 9.94 upbm affinity estimate (log intensity, higher = more binding, comparable within an allelic series); in [11], 10 upbm affinity estimate (log intensity, higher = more binding, comparable within an allelic series). For the same sequence, the binding signal in assay [23] was 9.53 upbm affinity estimate (log intensity, higher = more binding, comparable within an allelic series); in assay [24] it was 7.34 upbm affinity estimate (log intensity, higher = more binding, comparable within an allelic series); in [25], 9.52 upbm affinity estimate (log intensity, higher = more binding, comparable within an allelic series); in [26], 7.38 upbm affinity estimate (log intensity, higher = more binding, comparable within an allelic series); in [6], 10.1 upbm affinity estimate (log intensity, higher = more binding, comparable within an allelic series); in [27], 7.37 upbm affinity estimate (log intensity, higher = more binding, comparable within an allelic series).

Values taken from article PMC11006913.
